From PubChem BioAssay AID1063 (University of Pittsburgh Molecular Library Screening Center, 2008)
Screen size: about 200,000 compounds; about 18,000 (9%) were called active. No stated cut-off is given here; in the data, active means inhibition above about 50%; inactive means the rest. The list comes from a sample in which actives are over-represented; it also holds similar structures and randomly drawn compounds.

Assay: antileishmanial activity against promastigotes – primary screen (AID 1063);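 further: promastigotes grown with compound for 44 hours at 28 °C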
Conditions: Leishmania major promastigotes, resazurin fluorescence viability; at 10 µM; hits give high values
In the case of `O=C(CN1C(=O)c2cccc3cccc(c23)C1=O)N1CCCCC1`, the inhibition is reported as 89.8% (active). With `COc1ccc2c(CN3CCN(S(=O)(=O)c4cccs4)CC3)cc(=O)oc2c1` the inhibition was 2.99% (inactive). For `COC(=O)c1cc2c(ccn2C)n1C`, the inhibition was -2.26% (inactive). For `Cc1ccc2c(Cl)c(C(=O)Nc3nn[nH]n3)sc2c1`, the inhibition was 12.8% (inactive). In the case of `Cc1cc(C)cc(C(=O)NCC(=O)OCC(=O)N2CCCCC2)c1`, the inhibition is reported as -9.27% (inactive). For `O=C(CN1C(=O)C2C3C=CC(C3)C2C1=O)NCCc1ccccc1Cl` (configuration not stated), the inhibition was 0.65% (inactive). In the case of `Cc1ccc(C(=O)N/C(=C/c2ccco2)C(=O)NCCc2c[nH]c3ccccc23)cc1C`, the inhibition is reported as 32.8% (inactive). In the case of `COc1ccc(OC)c2[nH]c(=O)c(CCNC(=O)C(=O)c3c[nH]c4ccccc34)cc12`, the inhibition is reported as -6.77% (inactive). For `CCCNC(=O)CN(Cc1ccccc1F)S(=O)(=O)c1ccc(C)cc1`, the inhibition was 100% (active). With `COc1cccc(NCCC(=O)c2cccc([N+](=O)[O-])c2)c1` the inhibition was 85% (active). For `CC/C(=N\NC(=S)NC(C)C)c1ccc(OC(F)F)cc1`, the inhibition was 16.9% (inactive). For `O=C(NCCCn1ccnc1)Nc1ccc(Cl)cc1Cl`, the inhibition was 0.73% (inactive). In the case of `COc1ccc(NC(=O)c2cc3nc(-c4ccccc4)cc(C)n3n2)cc1OC`, the inhibition is reported as 19.4% (inactive). With `S=C(NCCc1ccccc1)N1CCCCC1` the inhibition was -2.11% (inactive). For `CC(C)(C)C1CCC(C(=O)Nc2cccnc2)CC1` (configuration not stated), the inhibition was -5.65% (inactive). With `Cn1c(N)c(C(=O)COC(=O)/C=C/c2ccc(OC(F)F)cc2)c(=O)n(C)c1=O` the inhibition was -9.55% (inactive). For `Cc1cccc(NS(=O)(=O)c2ccc(C)c(C(N)=O)c2)c1`, the inhibition was -3.69% (inactive). For `O=C1COc2ccc(C(=O)COC(=O)C3CC(O)CN3S(=O)(=O)c3ccc(Cl)cc3)cc2N1` (configuration not stated), the inhibition was -7.23% (inactive). For `S=c1[nH]nc(-c2cccs2)n1/N=C/c1cccs1`, the inhibition was -14.7% (inactive). In the case of `COc1cc(COCC(O)CN2CCN(Cc3ccc4c(c3)OCO4)CC2)cc(OC)c1OC` (configuration not stated), the inhibition is reported as 2.04% (inactive). For `O=C(c1cccnc1)N(c1cc2sc(=O)oc2c2ccccc12)S(=O)(=O)c1ccccc1`, the inhibition was 99.2% (active). For `O=C(O)COc1ccc(/C=N/O)cc1Br`, the inhibition was -4.34% (inactive). For `CC(NC(=O)C(=O)N/N=C/c1ccc(Cl)cc1)c1ccccc1` (configuration not stated), the inhibition was 5.89% (inactive). For `Cc1c(Cc2ccccc2)c(=O)oc2cc(OCC(N)=O)ccc12`, the inhibition was -6.96% (inactive). In the case of `S=C(NN=C1CCN(Cc2ccccc2)CC1)NC1CCCCC1`, the inhibition is reported as -4.71% (inactive). In the case of `Cc1ccc(N=Cc2c(O)cc(C)oc2=O)c(C)c1`, the inhibition is reported as -1.99% (inactive). In the case of `CC(NC(=S)NC1CCCCC1)C(c1ccccc1)N1CCOCC1` (configuration not stated), the inhibition is reported as 1.15% (inactive). For `COc1ccc(CCNC(=O)CN(c2ccccc2)S(C)(=O)=O)cc1OC`, the inhibition was -7.09% (inactive). With `Cc1ccc(/C=N/NC(=O)C(NC(=O)c2ccccc2)c2n[nH]c(=O)c3ccccc23)cc1` (configuration not stated) the inhibition was -1.59% (inactive). In the case of `CCc1nnc(NC(=O)CSc2nnnn2-c2cccc(C(C)=O)c2)s1`, the inhibition is reported as -4.47% (inactive). For `O=C(CCc1ccccc1)Nc1nn[nH]n1`, the inhibition was -3.55% (inactive). For `CCCC(C(=O)NCc1ccco1)N(C(=O)CNS(=O)(=O)c1ccccc1)C1CCCC1` (configuration not stated), the inhibition was 60% (active). In the case of `COc1ccc(-c2cc3nc(C)c(CCC(=O)NC(C)CCc4ccco4)c(C)n3n2)c(OC)c1` (configuration not stated), the inhibition is reported as 100% (active). With `Cc1ccc(Cn2c(NC(=O)c3ccco3)nc3ccccc32)cc1` the inhibition was 9.07% (inactive). In the case of `CSc1ccc(CNCCN2CCOCC2)cc1`, the inhibition is reported as 67.6% (active). For `Cc1cc(N2CCN(C)CC2)nc2ccc(NC(=S)N3CCOCC3)cc12`, the inhibition was 6.8% (inactive). In the case of `O=C(Nc1ccccc1C(=O)N1CCOCC1)c1ccc(Cl)cc1`, the inhibition is reported as 1.24% (inactive). For `C/C(CC(=O)N1CCN(C=O)CC1)=N\NC(=O)c1ccc(Br)cc1`, the inhibition was -4.54% (inactive). With `COc1ccc(C(=O)NC(=S)Nc2ccc(N3CCCC3)cc2)cc1OC` the inhibition was 26.5% (inactive). With `Cc1cc(OCCN2CCCC2)cc(C(C)C)c1` the inhibition was 92.5% (active). With `N#C/C=C\Oc1ccc(Cl)cc1N` the inhibition was 67.9% (active). In the case of `Cc1csc(OCC(=O)Nc2ccc(C)c(C)c2)n1`, the inhibition is reported as -3.8% (inactive). In the case of `Cc1cc([N+](=O)[O-])ccc1NC(=O)c1ccc(NC(=O)C(C)C)cc1`, the inhibition is reported as -5.33% (inactive). In the case of `CNC(=S)NNC(=O)c1cccn(Cc2ccccc2)c1=O`, the inhibition is reported as -2.81% (inactive). For `CCOP(=O)(OCC)C(Nc1ccc([N+](=O)[O-])cc1)c1ccc(Cl)cc1` (configuration not stated), the inhibition was 36.9% (inactive). In the case of `Cc1ccc2nsnc2c1S(=O)(=O)N1CCCC1C(=O)O` (configuration not stated), the inhibition is reported as -8.56% (inactive). In the case of `Cc1cc(OC(=O)c2ccccc2)c([N+](=O)[O-])c(=O)[nH]1`, the inhibition is reported as -2.98% (inactive). In the case of `Cc1nn(C)c(Oc2ccccc2)c1CCNS(=O)(=O)c1ccc(F)cc1`, the inhibition is reported as 97.5% (active). For `O=C(NC(Cc1c[nH]c2ccccc12)C(=O)O)/C(=C/c1ccco1)NC(=O)c1ccccc1` (configuration not stated), the inhibition was 3.28% (inactive). For `Cc1cc(NC(=O)CN2C(=O)NC(C)(CCc3ccccc3)C2=O)no1` (configuration not stated), the inhibition was 2.34% (inactive). In the case of `CS(=O)(=O)n1nc(-c2ccco2)nc1N`, the inhibition is reported as -6.28% (inactive). For `Cc1cccn2c(=O)c3cc(C(=O)N4COCC4(C)C)n(C)c3nc12`, the inhibition was 89.9% (active). With `Cc1nc(C)c(C(=O)N(c2ccc(C)c(C)c2)C(C(=O)NCc2ccco2)c2ccccc2)s1` (configuration not stated) the inhibition was -1.53% (inactive). In the case of `CCO/C=C1\C(=O)N(c2ccc(OCC)cc2)C(=O)c2ccccc21`, the inhibition is reported as 0.41% (inactive). With `CCC1(CC)NC(=O)N(CC(=O)OCC(=O)NC(=O)c2ccccc2)C1=O` the inhibition was 10.3% (inactive). In the case of `N#CC1=C(N)Oc2[nH]c(=S)[nH]c(=O)c2C12C(=O)Nc1ccccc12` (configuration not stated), the inhibition is reported as -9.87% (inactive). For `CCN(CC)CCCNC(=O)c1cc(-c2cccc(Cl)c2)on1`, the inhibition was 87.4% (active). With `Cc1c(CCO)sc[n+]1CC(=O)OC12CC3CC(CC(C3)C1)C2` the inhibition was 30.7% (inactive). With `O=C(Nc1ccc2ccccc2c1)/C(=C/c1cccc(Br)c1)NC(=O)c1ccco1` the inhibition was 76.3% (active). With `COc1ccccc1C(=O)CSc1cccc[n+]1[O-]` the inhibition was -7.87% (inactive). With `CC(=O)c1cc(C#N)c(SCC(=O)Nc2nccs2)nc1C` the inhibition was 1.83% (inactive). In the case of `CCO[C@H]1OC(C(=O)Nc2ccccc2)=C[C@@H](C2CC2)[C@@H]1CCCO`, the inhibition is reported as 1.1% (inactive). With `O=C(NC(=S)N1CCN(Cc2ccccc2)CC1)c1ccccc1` the inhibition was 14.1% (inactive). In the case of `N#Cc1cccc(NC(=O)CCC2CCCC2)c1`, the inhibition is reported as 5.79% (inactive). With `O=C1/C(=C\c2ccsc2)NC(=S)N1c1ccccc1` the inhibition was -4.28% (inactive). With `CSc1nc2c(c(=O)[nH]1)C(c1cccc(Cl)c1Cl)CC(=O)N2` (configuration not stated) the inhibition was -5.68% (inactive). In the case of `Cc1ccc(NC(=O)Nc2nnc(-c3ccncc3)s2)cc1`, the inhibition is reported as 12.8% (inactive). For `CNC(=O)/C(C#N)=C/c1c(F)cccc1Cl`, the inhibition was 99.2% (active). For `O=C1NC(=O)C2C1C(c1ccc([N+](=O)[O-])cc1)=NN2Cc1ccccc1` (configuration not stated), the inhibition was -2.02% (inactive). In the case of `CC(C)NC(=O)C(=O)NCCN1CCN(S(=O)(=O)c2ccc(Cl)cc2)CC1`, the inhibition is reported as -8.08% (inactive). In the case of `CCOC(=O)c1cnc(-n2nc(C)cc2C)nc1-n1nc(C)cc1C`, the inhibition is reported as 33% (inactive). For `NC(=O)Cc1nc2scc(-c3ccc(Cl)cc3)c2c(=O)[nH]1`, the inhibition was 5.26% (inactive). With `O=C(CSc1nc(C2CC2)nc2ccccc12)Nc1ccc2c(c1)OCCO2` the inhibition was 6.82% (inactive). For `CCc1nc(C)cn1S(=O)(=O)c1cc([N+](=O)[O-])ccc1Cl`, the inhibition was 89.9% (active). With `CC1(C)CN=C(N2CCN(c3ncnc4sc5c(c34)CCCC5)CC2)S1` the inhibition was 100% (active). In the case of `CN(CC(=O)Nc1ccccc1F)CC(=O)Nc1ccccc1Br`, the inhibition is reported as -4.41% (inactive). With `Cc1ccc(/C=N/NC(=O)Cn2ccc(C(F)(F)F)n2)o1` the inhibition was -8.92% (inactive). For `O=[N+]([O-])c1cccc(/C([O-])=C(/C(=S)Nc2ccccc2F)[n+]2ccccc2)c1`, the inhibition was -0.54% (inactive). With `O=C1CN(C(=O)CN2C(=O)NC3(CCCCC3)C2=O)c2ccccc2N1` the inhibition was -5.28% (inactive). In the case of `N/C(=N\OC(=O)CC1CCCCC1)c1ccccc1`, the inhibition is reported as 57.8% (active). In the case of `COc1ccc(S(=O)(=O)Nc2cccnc2)c(Cl)c1Cl`, the inhibition is reported as 1.47% (inactive). With `NC(=O)c1ccc(NC(=O)COC(=O)c2c3c(nc4ccccc24)/C(=C\c2ccc4c(c2)OCO4)CCC3)cc1` the inhibition was 18.2% (inactive). With `CSCCC(Nc1ccc(S(=O)(=O)N2CCOCC2)cc1[N+](=O)[O-])C(=O)OCC(=O)N(C(C)C)C(C)C` (configuration not stated) the inhibition was 6.07% (inactive). With `Cc1ccc(C)c(N(CC(=O)NCc2ccco2)C(=O)CCC(=O)Nc2ccccn2)c1` the inhibition was 53.3% (active). With `O=C(NCc1ccccc1)C1=C[C@@H](c2ccc(C(F)(F)F)cc2)C[C@@H](OCc2ccc(CO)cc2)O1` the inhibition was 87% (active). For `Cc1ccc(S(=O)(=O)Nc2nc3ccccc3s2)cc1[N+](=O)[O-]`, the inhibition was -8.33% (inactive). In the case of `COC(=O)c1ccc(CSc2nncn2N)cc1`, the inhibition is reported as -3.29% (inactive). In the case of `C=CCn1c(=N)n(CC(O)COc2ccc(OC)cc2)c2ccccc21` (configuration not stated), the inhibition is reported as 34.9% (inactive). In the case of `Cc1ccnc(NC(=O)CCC(=O)N(CC(=O)NCc2ccccc2)Cc2ccco2)c1`, the inhibition is reported as -5.25% (inactive). With `COCCn1nnnc1C(c1ccccc1Cl)N1CCN(c2ccccc2OC)CC1` (configuration not stated) the inhibition was -0.67% (inactive). For `O=c1c(-c2ccccc2)cnc2n1CCS2`, the inhibition was -5.22% (inactive). For `O=C(CCN1C(=O)/C(=C/c2cccs2)SC1=S)NNC(=O)c1cccc(O)c1`, the inhibition was -5.28% (inactive). With `CCOC(=O)c1ccccc1NS(=O)(=O)c1ccc(OC)cc1` the inhibition was 2.32% (inactive). With `CSc1nc2ccc(S(=O)(=O)N3CCc4ccccc43)cc2s1` the inhibition was 0.05% (inactive). With `COc1cc(C=O)c(Br)cc1OCC(=O)NCc1ccccc1` the inhibition was 4.2% (inactive). In the case of `OCCC1CN(Cc2ccc3nsnc3c2)CCN1C1CCCCC1` (configuration not stated), the inhibition is reported as 13.5% (inactive). For `CCN(CC)S(=O)(=O)c1ccc(NC(=O)c2cccnc2Cl)c(NC(=O)c2cccnc2Cl)c1`, the inhibition was -1.01% (inactive).
